Several values for one entry are separate records, joined by “and”; a condition that tells them apart may be missing. Identical values can stand only once. Results filed as inconclusive are left out. Values without a mark were called inactive. Activity calls are given as the source filed them. Calls follow the shape of the dose curve; as a rule, active = well fitted activation curve with a large enough effect; inconclusive = small, poorly fitted or top-dose-only effect; inactive = no such curve, though single readings can be large or run the other way.
Target: Cellular tumor antigen p53 (Homo sapiens) (UniProt P04637)
Assay: Primary qHTS for small molecule compounds that upregulate eGFP-tagged delta133p53alpha (in N-terminal) cells. (AID 2060322); also: nearly all actives have a fitted effect of over 75% in size;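 as to activation: series mostly up to about 56 µM; 0% = DMSO vehicle and 100% = reference activator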
Conditions: NCI-H358 eGFP-delta133p53alpha fluorescence, 24 h; activation: active compounds read high
Method in brief: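 NCI-H358 cells pre-induced 24 h with 10 ng/ml doxycycline to express N-terminal eGFP-delta133p53alpha, then dosed 24 h at 37C without doxycycline; fixed, Hoechst-stained, GFP intensity by laser scanning cytometry, normalized to DMSO (0%) and 57.5 uM 5-azacytidine (100%).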
Potency is read from the fitted curve at half-maximal effect.

Cellular tumor antigen p53 (Homo sapiens), sequence (P04637 whole entry, looked up): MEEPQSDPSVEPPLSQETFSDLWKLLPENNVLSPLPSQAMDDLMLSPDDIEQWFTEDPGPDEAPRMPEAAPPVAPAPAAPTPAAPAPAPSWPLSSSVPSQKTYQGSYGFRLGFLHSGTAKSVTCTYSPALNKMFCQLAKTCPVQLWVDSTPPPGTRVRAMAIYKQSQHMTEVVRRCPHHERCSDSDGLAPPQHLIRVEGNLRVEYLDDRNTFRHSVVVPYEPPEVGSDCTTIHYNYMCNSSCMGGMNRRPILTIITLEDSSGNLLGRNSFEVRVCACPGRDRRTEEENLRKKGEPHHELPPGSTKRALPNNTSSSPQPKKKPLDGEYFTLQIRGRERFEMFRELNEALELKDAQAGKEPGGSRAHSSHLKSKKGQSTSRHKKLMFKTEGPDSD

Question: `N#C/C(=C/c1ccc(O)c(O)c1)C(N)=S` was tested. Which activation did it give?
Answer: -33.2%

Question: For `CCC(C)C(C)(COC(N)=O)COC(N)=O` (centres undefined), which activation is on record?
Answer: 8.37%

Question: How did the activation turn out when `C[C@]12CC[C@H]3[C@@H](CCC4=CC(=O)CC[C@@H]43)[C@@H]1CC[C@@H]2OC(=O)CCC1CCCCC1` was run?
Answer: -13%

Question: With `CCOC(C(=O)OCCN(C)C)(c1ccccc1)c1ccccc1` as the compound, how does the activation read?
Answer: -3.95%

Question: For `CCN(CC)CCOC(=O)C(O)(c1ccccc1)c1ccccc1`, which activation is on record?
Answer: 20.9%

Question: Which activation does the source give for `O=C(O)COc1ccccc1` here?
Answer: -28.8%

Question: How did the activation turn out when `O=C1c2ccccc2C(=O)C1C(=O)C(c1ccccc1)c1ccccc1` was run?
Answer: 24.3%

Question: With `COC(=O)[C@@H](N)CCCN/C(N)=N/[N+](=O)[O-]` as the compound, how does the activation read?
Answer: -1.69%

Question: For `CC(Cc1ccccc1)NCCn1cnc2c1c(=O)n(C)c(=O)n2C` (centres undefined), which activation is on record?
Answer: 9.6%

Question: `COc1ccc(Cc2nccc3cc(OC)c(OC)cc23)cc1OC` was tested. Which activation did it give?
Answer: -17.6% and 20.4% and -35.4%

Question: `CCOC(=O)c1cncn1[C@H](C)c1ccccc1` was tested. Which activation did it give?
Answer: -12.5%

Question: How did the activation turn out when `Clc1ccc(CCC(Cn2ccnc2)Sc2c(Cl)cccc2Cl)cc1` (centres undefined) was run?
Answer: 18.6% and -21.6%

Question: Which activation does the source give for `CCN(CC)CCN1C(=O)CN=C(c2ccccc2F)c2cc(Cl)ccc21` here?
Answer: 11.9%

Question: With `COP(=S)(OC)SCN1C(=O)c2ccccc2C1=O` as the compound, how does the Potency read?
Answer: 21.9 µM (active)

Question: How did the activation turn out when `Cc1ccc(Cl)c(O)c1` was run?
Answer: 5.08%

Question: Which activation does the source give for `[N-]=[N+]=CC(=O)OC[C@H](N)C(=O)O` here?
Answer: 5.02%

Question: How did the activation turn out when `COc1cc(N)c(Cl)cc1C(=O)NC1CN2CCC1CC2` (centres undefined) was run?
Answer: 10.7%

Question: With `ClCCN1CCCC1` as the compound, how does the activation read?
Answer: 4.18%

Question: Which activation does the source give for `CCC(C(N)=O)N1CCCC1=O` (centres undefined) here?
Answer: -3.35%

Question: Which activation does the source give for `CS(=O)(=O)c1ccc(C(=O)C2C(=O)CCCC2=O)c([N+](=O)[O-])c1` here?
Answer: -5.86%

Question: How did the activation turn out when `CCOP(=S)(OCC)Oc1cc(C)nc(C(C)C)n1` was run?
Answer: -8.37%

Question: How did the activation turn out when `C[N+](C)(C)CCOC(=O)C(O)(c1ccccc1)c1ccccc1` was run?
Answer: 16.4%

Question: `C[C@@H]1CC[C@@]2(OC1)O[C@H]1C[C@H]3[C@@H]4CC=C5C[C@@H](O[C@@H]6O[C@H](CO)[C@@H](O[C@@H]7O[C@@H](C)[C@H](O)[C@@H](O)[C@@H]7O)[C@H](O)[C@@H]6O[C@@H]6O[C@@H](C)[C@H](O)[C@@H](O)[C@@H]6O)CC[C@]5(C)[C@@H]4CC[C@]3(C)[C@@H]1[C@H]2C` was tested. Which activation did it give?
Answer: 15.2%

Question: Which activation does the source give for `CC(=CCCC1=CCC(C2=CC(=O)OC2O)OC1O)CCC1=C(C)CCCC1(C)C` (centres undefined) here?
Answer: 16.4%

Question: How did the activation turn out when `Clc1cccc(N2CCNCC2)c1` was run?
Answer: 17.5%

Question: Which activation does the source give for `Nc1ccc(Cl)cc1` here?
Answer: -6.21%

Question: Which activation does the source give for `O=C1OC(CCN2CCCCC2)OC1(c1ccccc1)c1ccccc1` (centres undefined) here?
Answer: -20.9%

Question: `CC(C)(O)C(Cl)(Cl)Cl` was tested. Which activation did it give?
Answer: -9.6%

Question: How did the activation turn out when `NC(=O)c1cc([N+](=O)[O-])cc([N+](=O)[O-])c1` was run?
Answer: 0.837%

Question: For `CCOCCOC(C)=O`, which activation is on record?
Answer: -27.7%

Question: For `O=[N+]([O-])c1cc([N+](=O)[O-])c2ccccc2c1`, which activation is on record?
Answer: -5.02%

Question: For `Cc1nc(-c2ccc(-c3ccc(C(=O)N4CCc5cc6c(cc54)C4(CCN(C)CC4)CO6)cc3)c(C)c2)no1`, which activation is on record?
Answer: -21.1%

Question: For `CCC(OC(C)=O)C(CC(C)NC)(c1ccccc1)c1ccccc1` (centres undefined), which Potency is on record?
Answer: 28.5 µM (active)

Question: Which activation does the source give for `CCCOC(=O)c1cncn1C(C)c1ccccc1` (centres undefined) here?
Answer: 17.5%

Question: For `NCc1cccnc1`, which activation is on record?
Answer: 6.21%

Question: With `C1CN2CCC1CC2` as the compound, how does the activation read?
Answer: -19.2%

Question: How did the activation turn out when `C=C[C@@H]1CN2CCC1C[C@@H]2[C@@H](O)c1ccnc2ccccc12` (some centres undefined) was run?
Answer: -22.8%

Question: Which activation does the source give for `Sc1ccccc1Cl` here?
Answer: -0.837%

Question: How did the activation turn out when `C[C@]12CCC(=O)C(O)=C1CC[C@@H]1[C@H]3CCC(=O)[C@@]3(C)CC[C@@H]12` was run?
Answer: -8.48%

Reference: PubChem BioAssay (NCATS)
